SmPrx2 inh – blocks S. mansoni peroxiredoxin 2 enzymatic activity; 0.07% of 65,000 active; Potency, µM; S. mansoni Prx2 activity coupled to TGR/GSH (TGR is thioredoxin glutathione reductase), NADPH fluorescence loss, qHTS
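Prx2 inhibition was measured as reduced NADPH consumption when electrons flowed from NADPH through TGR and glutathione to Prx2 and H2O2. Plates were read kinetically over 8 min; enzyme reagents were held at 4 deg C during dispensing.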
LT uptake inh – blocks cellular internalization of anthrax lethal toxin. Potency, µM (top dose mostly 40 µM), usual class: inhibitors. 0.67% of 70,000 active. Cells, anthrax lethal toxin internalization, FRET ratio (460/530); note: nearly all actives have a fitted effect of over 50% in size
AmpC nodet inh – AmpC beta-lactamase inhibition, detergent-free assay; P00811; AmpC nitrocefin hydrolysis, absorbance 480 nm, no detergent; Potency, µM (series often up to 28.7 µM); 1.8% of 71,000 active; AID 585
Target sequence (P00811 whole entry, looked up): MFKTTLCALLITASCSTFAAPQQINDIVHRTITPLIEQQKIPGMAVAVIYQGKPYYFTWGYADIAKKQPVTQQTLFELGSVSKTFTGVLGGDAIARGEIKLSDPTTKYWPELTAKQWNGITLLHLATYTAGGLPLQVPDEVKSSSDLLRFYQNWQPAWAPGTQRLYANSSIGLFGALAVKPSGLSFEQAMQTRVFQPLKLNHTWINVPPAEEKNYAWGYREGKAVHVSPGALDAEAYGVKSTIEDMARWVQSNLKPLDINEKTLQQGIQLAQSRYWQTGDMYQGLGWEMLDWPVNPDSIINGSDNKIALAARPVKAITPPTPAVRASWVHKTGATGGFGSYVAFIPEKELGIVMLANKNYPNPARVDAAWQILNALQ
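AmpC, 20 mM phosphate pH 7.0; 15 min cpd preinc, RT; start with nitrocefin (800 uM stock); A480 kinetic read, 20 s intervals, 4 min. No-enzyme wells = negative control.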
AmpC inh det – AmpC beta-lactamase inhibition, detergent assay | P00811 | purified AmpC, nitrocefin hydrolysis with detergent | Potency, µM (titrated, usually from 28.7 µM) | 0.09% of 71,000 active | AID 584; active = well fitted curve in the direction sought with a large enough effect; inconclusive = small, poorly fitted or top-dose-only effect
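E. coli AmpC (5.3 nM) in 20 mM phosphate pH 7.0 with 0.01% Triton X-100, preincubated 15 min RT with compound; nitrocefin (2 uL of 800 uM stock) hydrolysis followed by 480 nm absorbance every 20 s over 4 min.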
Large screens that a line does not name were inactive; ! = repeats disagree; [ ] = dose if it differs, or a comment. Shown are actives, neighbours in structure and some others; about 2.6% of the full set was active somewhere. Unless noted, calls come from the whole dose curve.

O=C(CC1SC2=NCCN2C1=O)Nc1ccc(Br)cc1 (configuration not stated)	LT uptake inh inconclusive
COC(=O)C(C(C)=O)C(=O)C(Cc1ccccc1)NC(=O)OCc1ccccc1 (configuration not stated)	none (no result: SmPrx2 inh, AmpC nodet inh, AmpC inh det)
CC(C)CCOc1cccc(C2c3c(oc4ccccc4c3=O)C(=O)N2CCCN2CCOCC2)c1 (configuration not stated)	none
O=S(=O)(Nc1ccc2nc(-c3ccc(Br)o3)[nH]c2c1)c1ccccc1	AmpC nodet inh 3.2µM (no result: LT uptake inh)
N[C@H]1[C@@H](C(=O)O)[C@H]2C=C[C@H]1C2	none
Cc1csc(NC(=O)C(CC(C)C)NS(=O)(=O)c2ccc3c(c2)oc(=O)n3C)n1 (configuration not stated)	AmpC nodet inh 3.98µM[single pt active]
O=C(N/N=C1/C[C@@H](O)[C@@H](O)[C@@H]2[C@H]3C(=O)N(c4ccc(F)cc4F)C(=O)[C@@H]3CC[C@@H]12)OCc1ccccc1	none (no result: SmPrx2 inh, AmpC nodet inh, AmpC inh det)
O=C(c1ccccc1)N1CCN(Cc2ccccc2Br)CC1	none
CC(=O)N[C@H](c1ccccc1)[C@@]1(C)C[C@@H]1[C@@H](C)C(=O)Nc1ccc2ccccc2c1	LT uptake inh inconclusive
O=C(O)c1cc[c]([Hg][Cl])cc1	SmPrx2 inh 0.44, LT uptake inh inconclusive
CCOC(=O)N1CCc2c(sc(NC(=O)c3ccc(Cl)s3)c2C(N)=O)C1	LT uptake inh 5µM
C=CCN1CCc2c(cc(O)c(O)c2Br)[C@H](c2ccccc2)C1	none
Clc1ccc2c(NC3CCC(N4CCCCC4)CC3)ccnc2c1 (configuration not stated)	LT uptake inh 2.51µM
O=c1c(O)c(-c2ccc(O)c(O)c2)oc2cc(O)ccc12	AmpC nodet inh 13µM!
CN(C)CCCN=c1c2ccccc2n(C)c2[nH]c(=O)n(C)c(=O)c12	LT uptake inh inconclusive
COC(=O)C(C)Sc1nnc(Cc2cc(=O)[nH]c(=O)[nH]2)n1-c1cc(C)ccc1C (configuration not stated)	AmpC nodet inh 2µM
CCOc1ccc(-n2c(Cc3cc(=O)[nH]c(=O)[nH]3)nnc2SC(C)C(=O)OC)cc1 (configuration not stated)	none
O=C(O)c1cccc(N=Nc2c(S(=O)(=O)O)ccc3c2C(=O)c2ccccc2C3=O)c1O	none
O=C(N[C@@H](Cc1ccccc1)C(=O)CCl)OCc1ccccc1	LT uptake inh 15.8µM
CC(=O)Cc1nsc(NC(=O)c2cc(-c3cccc(C(F)(F)F)c3)oc2C)n1	AmpC nodet inh 15.8µM[single pt active]
COc1cccc(C2CC(c3ccccc3C)n3nc(N)nc3N2)c1 (configuration not stated)	AmpC nodet inh 4µM[single pt active]
CCOC(=O)N1CCC(NC(=O)c2ccc3c(c2)N(C)CCS3)CC1	LT uptake inh inconclusive
Cc1oc(C(C)(C)C)cc1C(=O)Nc1ccc2c(c1)OCCO2	LT uptake inh inconclusive
COc1cc(/C=C\C(=O)CC(=O)/C=C\c2ccc(O)c(OC)c2)ccc1O	LT uptake inh inconclusive
Brc1ccccc1CN1CCC(N2CCCCC2)CC1	LT uptake inh 10µM (no result: SmPrx2 inh)
C=CCSc1nnc(Cc2cc(=O)[nH]c(=O)[nH]2)n1-c1cc(C)ccc1C	none
O=C(Nc1ccc(S(=O)(=O)NCc2ccccc2)cc1)Nc1ccc2c(c1)OCO2	LT uptake inh inconclusive, AmpC nodet inh 10µM
COc1cc2c(cc1OC)[C@@]13CCN4C=C5CCO[C@H]6CC(=O)N2[C@@H]1[C@@H]6[C@H]5C[C@H]43	none
O=c1c(O)c(-c2ccc(O)cc2)oc2cc(O)ccc12	LT uptake inh inconclusive, AmpC nodet inh inconclusive
COc1cccc(NC(=O)c2ccc(CN3CCN(c4ccccc4)CC3)cc2)c1	LT uptake inh 10µM
CC[C@@H](C)[C@H](NC(=O)OC(C)(C)C)c1nnc(S(=O)(=O)Cc2cc(C)ccc2C)o1	LT uptake inh inconclusive, AmpC nodet inh inconclusive, AmpC inh det inconclusive
CN(C)c1ccnc(SCc2ccccc2Cl)c1C#N	LT uptake inh 7.9µM
CC(C)(C)C(=O)[C@H]([C@@H](c1ccccc1)N1CCOCC1)N1CCOCC1	none
O=c1cc(-c2ccccc2Cl)c2c([nH]1)CCC2	AmpC nodet inh 3.98µM[single pt active]
COc1cccc(-c2csc(N3CCN(C(=O)C4CCCCC4)CC3)n2)c1	LT uptake inh 10µM
CC(C)C[C@H](N)c1nnc(S(=O)(=O)Cc2cccc(F)c2)o1	LT uptake inh inconclusive, AmpC nodet inh inconclusive, AmpC inh det 2.51µM
Brc1ccc(Oc2ccc(Br)cc2Br)c(Br)c1	LT uptake inh inconclusive, AmpC nodet inh 13µM (no result: SmPrx2 inh)
CCOC(=O)c1c(NC(=O)c2cc(C3CC3)on2)sc(C(C)=O)c1C	none
COc1ccc(C2CC(c3ccccc3C)n3nc(N)nc3N2)cc1 (configuration not stated)	AmpC nodet inh 4µM[single pt active]
N#C/C(=C\c1ccc(O)c(O)c1)C(N)=S	SmPrx2 inh inconclusive, LT uptake inh 25µM!
CC1CCCN(S(=O)(=O)c2ccc(NC(=O)Cn3nnc(-c4ccccc4F)n3)cc2)C1 (configuration not stated)	AmpC nodet inh 15.8µM
N[C@@H](Cc1cc(O)c(O)cc1O)C(=O)O	AmpC nodet inh 5.01µM
CCOC(=O)N1CCC(NC(=O)Cn2nc(Cc3ccncc3)c3ccccc3c2=O)CC1	AmpC nodet inh 3.98µM[single pt active]
COC(=O)C(C)Sc1nnc(Cc2cc(=O)[nH]c(=O)[nH]2)n1-c1cccc(OC)c1 (configuration not stated)	AmpC nodet inh 3.98µM[single pt active]
O=C(NCCc1ccccc1)C1CCCN(S(=O)(=O)c2cccs2)C1 (configuration not stated)	AmpC nodet inh 3.98µM[single pt active]
Nc1ccccc1S[C@@H](C[N+](=O)[O-])c1ccc2c(c1)OCO2	LT uptake inh inconclusive
Fc1ccc(C2CC(c3ccco3)n3ncnc3N2)cc1 (configuration not stated)	AmpC nodet inh 3.98µM[single pt active]

Screening data (PubChem)
